Most compounds without a hit are left out; they make up all but 2.3% or so of the library.
VDR inhibitor = vitamin D3 receptor (human) inhibition. VDR-SRC2-3 peptide fluorescence polarization, 2 h. P11473. Potency, µM, without a hit: max response, negative = inhibition, most hits filed as inhibitors. actives 0.93% (n = 400,000); also: potency is read from the fitted curve at half-maximal effect; % is scaled to controls: 0 for no effect and ±100 for the full control effect
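After 23 nl compound addition and a short centrifugation, plates sat for 2 hours at ambient temperature; polarization of fluorescence then indicated loss of VDR binding to peptide SRC2-3.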
JMJD2E inh = JMJD2E (human) inhibition | B2RXH2 | JMJD2E catalytic domain, FDH-coupled NADH fluorescence (FDH is formaldehyde dehydrogenase) | Potency, µM (doses to about 57.1 µM), for inactives: at the top dose activity change, negative = inhibition, usual class: inhibitors | actives 1.6% (n = 230,000); active = well fitted inhibition curve with a large enough effect, not every such curve was filed as active; inconclusive = small, poorly fitted or top-dose-only effect, or another doubt; inactive = no such curve, though single readings can be large or run the other way;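 also: potency is read from the fitted curve at half-maximal effect; 0% = wells with enzyme and -100% = buffer wells without enzyme; nearly all actives have a fitted effect of over 50% in size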
Target sequence (B2RXH2 1-337 limits assumed): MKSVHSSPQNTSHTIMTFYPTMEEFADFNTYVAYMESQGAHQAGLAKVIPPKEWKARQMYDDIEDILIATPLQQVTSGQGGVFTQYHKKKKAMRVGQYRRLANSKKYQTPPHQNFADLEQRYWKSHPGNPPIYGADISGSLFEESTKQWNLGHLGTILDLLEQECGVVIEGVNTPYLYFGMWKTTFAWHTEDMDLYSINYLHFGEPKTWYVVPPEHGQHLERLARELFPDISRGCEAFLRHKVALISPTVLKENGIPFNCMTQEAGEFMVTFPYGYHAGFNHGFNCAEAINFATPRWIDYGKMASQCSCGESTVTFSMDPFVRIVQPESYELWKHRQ
HTT cytoprotect = cytoprotection in Huntington HTT-Q103 PC12 cell model | AID 1471 | PC12 HTT-Q103 induced, cytoprotection, ATP luminescence, 40 h | actives 0.14% (n = 230,000) | Potency, µM (highest dose often 56.4 µM), without a hit: cytoprotection (ATP increase), hits mostly activators; also: potency is read from the fitted curve at half-maximal effect; % of control where 0% means no effect; nearly all actives have a fitted effect of over 45% in size
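Stable PC12 Q103-GFP cells in serum-supplemented, phenol red-free DMEM; induction by tebufenozide at 100 nM final; compound dose series; cell viability quantified luminescently from ATP.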
HTT aggregate = mutant huntingtin aggregation inhibition; PC12 HttQ103-GFP aggregates, Acumen cytometry, 40 h; Potency, µM (doses to about 46.1 µM), inactives show top-dose activity change, negative = inhibition, hits mostly inhibitors; actives 1.1% (n = 220,000); AID 1688; also: potency is read from the fitted curve at half-maximal effect; % is scaled to controls: 0 for no effect and ±100 for the full control effect; nearly all actives have a fitted effect of over 60% in size
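Inducible Q103 Huntingtin exon 1–GFP PC12 line, 1500 cells/well in phenol red free DMEM with 5% equine and 5% calf serum. Tebufenozide 100 nM induced expression; compounds titrated; aggregates quantified by cytometry.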
GoLoco inh red = RGS12 GoLoco-Gai1 interaction inhibition. Gai1:RGS12 GoLoco peptide FP, rhodamine, 10 min. P63096. Potency, µM (series often up to 61.6 µM), for inactives: at the top dose activity, negative = inhibition, most hits filed as inhibitors. actives 0.44% (n = 230,000); active = well fitted inhibition curve with a large enough effect, not every such curve was filed as active; inactive = no such curve, though single readings can be large or run the other way; also: potency is read from the fitted curve at half-maximal effect; % is scaled to controls: 0 for no effect and ±100 for the full control effect; nearly all actives have a fitted effect of over 30% in size
FBPA coupling cs = counter-screen for Giardia aldolase inhibitors: coupling enzyme system; coupling enzyme system counterscreen, AmpLite Red fluorescence; AID 2472; actives 0.67% (n = 290,000); activity change, negative = inhibition, % at 58.2 µM, hits read low; in the data active = activity change below about -30%; also: % is scaled to controls: 0 for no effect and ±100 for the full control effect
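Activity here indicates interference with the coupling reaction, not aldolase inhibition. Compounds at 57.5 uM final met coupling enzymes for 10 min at RT; substrate and AmpLite Red detection followed, with a 525/598 nm fluorescence read after 20 min.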
Starred values were filed as active, the others as inactive; ? = inconclusive; . = no result given; [ ] = dose if it differs, or a comment. Unless noted, calls follow the shape of the dose curve; as a rule, active = well fitted curve in the direction sought with a large enough effect; inconclusive = small, poorly fitted or top-dose-only effect, or another doubt; inactive = no such curve, though single readings can be large; an effect the other way counts as inactive or inconclusive.

SMILES	VDR inhibitor	JMJD2E inh	HTT cytoprotect	HTT aggregate	GoLoco inh red	FBPA coupling cs
Cc1cc(C(=O)COC(=O)c2cccnc2Cl)c(C)n1CC1CCCO1 (stereo unspecified)	89µM*	0%	-164%	-22%	2%	3
Cc1ccccc1-n1sc2cc(F)ccc2c1=O	?	11µM*	8%[1.9 µM]	?	28µM*	4
COc1ccc(/C=C/C(=O)c2ccncc2)c2ccccc12	25µM*	-30%	20%[1.9 µM]	-4%	-8%	-43*
COc1ccc(Cl)cc1/C=C1/C(=O)ON=C1C	?	.	.	.	.	5
O=C(Cc1cccs1)NC1C(=O)N2C(C(=O)[O-])=C(C[n+]3ccccc3)CSC12 (stereo unspecified)	25µM*	?	-11%	-10%	18%	-2
C=CCn1c(SCC(=O)N(C)c2c(N)n(Cc3ccccc3)c(=O)[nH]c2=O)nnc1-c1ccccc1OC	-3%	.	.	.	.	0
COc1ccc(O)c(/C=N/NC(=S)Nc2cccc(S(=O)(=O)N(C)C)c2)c1	-5%	-6%	-43%[10 µM]	?	9%	3
CC1(CCc2ccccc2)NC(=O)N(CC(=O)N2CCCCCC2)C1=O (stereo unspecified)	-8%	.	.	.	.	.
O=C(CCn1cnc2ccccc2c1=O)NCc1ccccc1	-9%	.	.	.	.	.
COc1ccc(Oc2ncc3nc(CCc4ccccc4)c(=O)n(C)c3n2)cc1	-1%	.	-64%	.	5%	-1
CCN(CC)c1ccc(C2C(C(N)=O)=C(C)Nc3nc(SCc4ccccc4Cl)nn32)cc1 (stereo unspecified)	-1%	.	.	.	.	.
CCOC(=O)c1c(NC(=O)c2cc(-c3ccccc3OC)on2)sc(C)c1C	79µM*	.	.	.	.	.
Cc1ccc2[nH]c3c(N4CCc5ccccc5C4)ncnc3c2c1	-3%	?	-85%	3.5µM*	3%	0
O=C(NC1(C(F)(F)F)NC(=O)N(CCc2ccccc2)C1=O)c1ccccc1Cl (stereo unspecified)	3%	.	.	.	.	.
O=C1Nc2ccccc2C1Cc1ccccc1 (stereo unspecified)	-13%	-3%	19%[10 µM]	2%[9.22 µM]	6%	-21
CC(=O)OCCNc1cc(N2CCN(C)CC2)c2noc3c2c1C(=O)c1ccccc1-3	?	-20%	-23%	-21%	218%	-26
COc1cccc(C(=O)NCC(=O)OCc2cc(=O)n3c(C)csc3n2)c1	4%	.	.	.	.	.
O=C(O)c1ccccc1Nc1cc(Cl)c2nonc2c1[N+](=O)[O-]	35µM*	.	.	.	.	7
COc1c(O)cccc1/C=N/NC(=O)Cn1ccnc1C	3%	10µM*	3%[10 µM]	16%[9.22 µM]	4%	-2
COC(=O)c1ccccc1NC(=O)Cn1nc(C(F)(F)F)c2c1CCCC2	-16%	.	.	.	.	.
C[n+]1cnn2c1SCC1(COC1)C2	1%	-11%	3%[0.074 µM]	14%	10µM*	3
Oc1ccc(N=C/C=C/c2ccc(Br)cc2)cc1-c1nc2ccccc2s1	.	14µM*	?	6%	82%	-11
O=C(Nc1ccc(Nc2ccccc2)cc1)C(Cl)Cl	5%	-10%	28%[10 µM]	?	18%	0
N#Cc1c(N2CCCC(O)C2)nc(N)c2c(N)nc3c(c12)CC(=O)N3C12CC3CC(CC(C3)C1)C2 (stereo unspecified)	?	?	-19%	18%	14%	-22
CC(=O)c1ccc(-n2cc(-c3ccc(C(C)(C)C)cc3)[n+]3c2SCCC3)cc1	4%	2%	-49%	10µM*	8%	-2
O=C(CSCc1cc(=O)n2nc(C3CC3)sc2n1)Nc1ccccc1Cl	-6%	.	.	.	.	.
COc1ccc(Cn2ccc3nc(C)c(C(=O)NCc4ccc(SC)cc4)cc3c2=O)cc1	-3%	.	.	.	.	.
CN(C)c1cccc(C(=O)NNC(=O)CN2C(=O)C3CC=CCC3C2=O)c1 (stereo unspecified)	-6%	.	.	.	.	.

Screens: PubChem, National Center for Advancing Translational Sciences (NCATS)
